Measurements published in PubChem BioAssay AID1159580 (chemical genetic matrix, 2015).
Values joined by “and” are separate entries in the source; they are usually repeats but may differ in a detail not shown here. Equal values may be shown once. About 2,000 (36%) of roughly 5,500 compounds were called active. Another 18% or so got no clear call; they are omitted. No stated cut-off is given here; in the data, active means normalized growth mostly below about 0.91 (no sharp cut-off); inconclusive means no clear call, values can overlap the other calls; inactive means mostly above about 0.92. Some of the results follow.

Experiment: chemical genetic growth profiling, strain panel (AID 1159580);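 further: tested at 20 µM; growth read once vehicle control cultures reached saturation at 30 °C; 1 = growth at the plate median or of vehicle wells; lower values mean less growth of the strain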
Conditions: S. cerevisiae deletion strains, growth OD

Measured: normalized growth

CC(=O)O[C@@H]1CC[C@@]2(C)C(CC[C@]3(C)C2CC=C2C4CC(C)(C)CC[C@]4(C(=O)O)CC[C@]23C)C1(C)C (stereo partly drawn)
inactive: locus YAL021C, strain ccr4, hits give low values 0.949 | locus YAL026C, strain drs2, hits give low values 0.957 | locus YAL030W, strain snc1, hits give low values 0.98 | locus YBL061C, strain skt5, hits give low values 0.955 | locus YBR009C, strain hhf1, hits give low values 1.01 | locus YBR021W, strain FUR4, hits give low values 1 | locus YBR023C, strain chs3, hits give low values 0.918 | locus YBR171W, strain sec66, hits give low values 1 | locus YBR229C, strain ROT2, hits give low values 0.992 | locus YBR231C, strain swc5, hits give low values 0.913 | locus YBR279W, strain paf1, hits give low values 0.982 | locus YCL011C, strain gbp2, hits give low values 0.965 | locus YCL016C, strain dcc1, hits give low values 0.96 | locus YCL029C, strain bik1, hits give low values 0.996 | locus YCL061C, strain MRC1, hits give low values 1 | locus YCL069W, strain vba3, hits give low values 1.01 | locus YCR088W, strain abp1, hits give low values 1.01 | locus YDL005C, strain med2, hits give low values 0.99 | locus YDL035C, strain GPR1, hits give low values 1.05 | locus YDL040C, strain nat1, hits give low values 1 | locus YDL074C, strain BRE1, hits give low values 1.07 | locus YDL101C, strain DUN1, hits give low values 0.975 | locus YDL134C, strain PPH21, hits give low values 0.974 | locus YDL185W, strain tfp1, hits give low values 0.976 | locus YDL192W, strain arf1, hits give low values 1.01 | locus YDR001C, strain nth1, hits give low values 1.01 | locus YDR101C, strain arx1, hits give low values 1.02 | locus YDR137W, strain rgp1, hits give low values 1.02 | locus YDR159W, strain sac3, hits give low values 1.03 | locus YDR162C, strain NBP2, hits give low values 1.03 | locus YDR195W, strain ref2 1.04 | locus YDR297W, strain sur2, hits give low values 0.939 | locus YDR318W, strain mcm21, hits give low values 1.01 | locus YDR334W, strain swr1, hits give low values 0.985 | locus YDR335W, strain msn5, hits give low values 0.957 | locus YDR388W, hits give low values 0.983 | locus YDR392W, strain spt3, hits give low values 0.95 | locus YDR502C, strain sam2, hits give low values 0.978 | locus YEL003W, strain gim4, hits give low values 0.976 | locus YEL037C, strain rad23, hits give low values 0.99 | locus YEL061C, strain CIN8 (second series), hits give low values 1.01 | locus YEL061C, strain CIN8, hits give low values 1 | locus YER015W, strain faa2, hits give low values 0.936 | locus YER016W, strain bim1, hits give low values 0.965 | locus YER110C, hits give low values 0.976 | locus YER111C, strain swi4, hits give low values 0.96 | locus YER155C, strain BEM2 (second series), hits give low values 0.964 | locus YER155C, strain BEM2, hits give low values 0.985 | locus YER167W, strain BCK2, hits give low values 1.01 | locus YFR010W, strain ubp6, hits give low values 0.949 | locus YGL078C, strain dbp3, hits give low values 0.977 | locus YGL086W, strain mad1, hits give low values 1.04 | locus YGL167C, strain pmr1, hits give low values 0.986 | locus YGL227W, strain vid30, hits give low values 1.01 | locus YGL240W, strain doc1, hits give low values 1.08 | locus YGL248W, strain PDE1, hits give low values 0.998 | locus YGL253W, strain hxk2, hits give low values 0.984 | locus YGR135W, strain pre9, hits give low values 0.954 | locus YGR229C, strain SMI1, hits give low values 0.988 | locus YGR252W, strain gcn5, hits give low values 0.982 | locus YHR013C, strain ard1, hits give low values 0.933 | locus YHR030C, strain SLT2, hits give low values 0.983 | locus YHR079C, strain IRE1 (second series), hits give low values 0.983 | locus YHR079C, strain IRE1, hits give low values 0.974 | locus YHR094C, strain hxt1, hits give low values 0.987 | locus YHR129C, strain ARP1, hits give low values 0.995 | locus YHR142W, strain chs7, hits give low values 0.958 | locus YHR200W, strain rpn10, hits give low values 0.987 | locus YIL066C, strain RNR3, hits give low values 1.03 | locus YIL073C, strain SPO22, hits give low values 1.01 | locus YIL125W, strain kgd1, hits give low values 0.999 | locus YIR030C, strain dcg1, hits give low values 0.985 | locus YJL092W, strain hpr5, hits give low values 1.01 | locus YJL095W, strain BCK1 (second series), hits give low values 0.966 | locus YJL095W, strain BCK1, hits give low values 1.01 and 0.986 | locus YJL115W, strain asf1, hits give low values 1.01 | locus YJL129C, strain trk1, hits give low values 1.02 | locus YJL134W, strain LCB3, hits give low values 0.996 | locus YJL154C, strain vps35, hits give low values 1.03 | locus YJL164C, strain tpk1, hits give low values 0.927 | locus YJL166W, strain qcr8, hits give low values 0.953 | locus YJL168C, strain set2, hits give low values 0.987 | locus YJL187C, strain SWE1 (second series), hits give low values 0.976 | locus YJR043C, strain POL32, hits give low values 1.06 | locus YJR066W, strain TOR1, hits give low values 0.882 | locus YKL009W, strain mrt4, hits give low values 1.03 | locus YKL068W, hits give low values 1.02 | locus YKL085W, strain MDH1 (second series), hits give low values 1.04 | locus YKL085W, strain MDH1, hits give low values 1.04 | locus YKL160W, strain elf1, hits give low values 0.954 | locus YKL190W, strain CNB1, hits give low values 1.03 | locus YKR001C, strain vps1, hits give low values 1 | locus YKR026C, strain gcn3, hits give low values 1.01 | locus YKR091W, strain srl3, hits give low values 1 | locus YLL001W, strain dnm1, hits give low values 1.01 | locus YLL026W, hits give low values 1 | locus YLL041C, strain sdh2, hits give low values 0.996 | locus YLR027C, strain aat2, hits give low values 0.981 | locus YLR039C, strain RIC1, hits give low values 1.1 | locus YLR058C, strain SHM2, hits give low values 0.989 | locus YLR102C, strain apc9, hits give low values 0.981 | locus YLR113W, strain HOG1, hits give low values 0.975 | locus YLR221C, strain rsa3, hits give low values 0.954 | locus YLR258W, strain gsy2, hits give low values 0.98 | locus YLR262C, strain YPT6 (second series), hits give low values 0.886 | locus YLR262C, strain YPT6, hits give low values 1.14 | locus YLR268W, strain sec22, hits give low values 1.01 | locus YLR320W, strain mms22, hits give low values 0.968 | locus YLR330W, strain CHS5, hits give low values 1 | locus YLR342W, strain FKS1 (second series), hits give low values 1.05 | locus YLR342W, strain FKS1, hits give low values 0.919 | locus YLR357W, strain rsc2, hits give low values 0.893 | locus YLR370C, strain arc18, hits give low values 0.957 | locus YLR371W, strain rom2, hits give low values 0.991 | locus YLR384C, strain iki3, hits give low values 0.981 | locus YLR418C, strain cdc73, hits give low values 0.984 | locus YML016C, strain PPZ1, hits give low values 0.99 | locus YML032C, strain rad52, hits give low values 1.01 | locus YML120C, strain ndi1, hits give low values 0.999 | locus YML124C, strain tub3, hits give low values 0.99 | locus YMR078C, strain ctf18, hits give low values 0.977 | locus YMR125W, strain sto1, hits give low values 1.01 | locus YMR129W, hits give low values 1.01 | locus YMR205C, strain PFK2, hits give low values 0.991 | locus YMR223W, strain ubp8, hits give low values 0.985 | locus YMR231W, strain pep5, hits give low values 0.99 | locus YMR263W, strain SAP30, hits give low values 0.985 | locus YMR307W, strain GAS1, hits give low values 0.985 | locus YNL067W, strain RPL9B, hits give low values 0.973 | locus YNL071W, strain lat1, hits give low values 1.02 | locus YNL153C, strain GIM3, hits give low values 0.988 | locus YNL183C, strain NPR1, hits give low values 0.914 | locus YNL233W, strain BNI4, hits give low values 0.991 | locus YNL248C, strain rpa49, hits give low values 1.03 | locus YNL250W, strain rad50, hits give low values 0.959 | locus YNL271C, strain bni1, hits give low values 0.981 | locus YNL298W, strain CLA4, hits give low values 0.995 | locus YNL307C, strain MCK1, hits give low values 0.985 | locus YNL322C, strain KRE1 (second series), hits give low values 0.988 | locus YNR049C, strain mso1, hits give low values 1.01 | locus YNR052C, strain pop2, hits give low values 0.985 | locus YOL012C, strain htz1 0.851 | locus YOL147C, strain pex11, hits give low values 1.01 | locus YOR001W, strain rrp6, hits give low values 1.02 | locus YOR061W, strain CKA2, hits give low values 1.04 | locus YOR069W, strain VPS5, hits give low values 0.989 | locus YOR070C, strain gyp1, hits give low values 0.986 | locus YOR080W, strain dia2, hits give low values 1 | locus YOR083W, strain WHI5, hits give low values 0.968 | locus YOR136W, strain idh2, hits give low values 0.979 | locus YOR144C, strain elg1, hits give low values 0.981 | locus YOR184W, strain ser1, hits give low values 1.05 | locus YOR231W, strain MKK1, hits give low values 0.966 | locus YOR265W, strain rbl2, hits give low values 0.984 | locus YOR270C, strain vph1, hits give low values 0.946 | locus YOR290C, strain snf2, hits give low values 0.983 | locus YOR316C, strain cot1, hits give low values 0.98 | locus YPL078C, strain atp4, hits give low values 0.992 | locus YPL106C, strain sse1, hits give low values 0.923 | locus YPL240C, strain hsp82, hits give low values 0.985 | locus YPL256C, strain CLN2, hits give low values 0.982 | locus YPR119W, strain clb2, hits give low values 0.981 | locus YPR141C, strain kar3, hits give low values 0.982 | locus YPR163C, strain tif3, hits give low values 0.991 | locus YPR167C, strain met16, hits give low values 0.987 | strain wtn01, hits give low values 1.03
active: locus YDR069C, strain doa4, hits give low values 0.84 | locus YGL173C, strain kem1, hits give low values 0.902 | locus YHR027C, strain rpn1, hits give low values 0.913 | locus YMR058W, strain fet3, hits give low values 0.655 | locus YNL209W, strain ssb2, hits give low values 0.793 | locus YOR106W, strain vam3, hits give low values 0.852 | locus YPL051W, strain arl3, hits give low values 0.833
